Reference: PubChem BioAssay (Tox21)
Inconclusive results are not listed. A call without a number means that no potency is given here. Values without a mark were called inactive. Active and inactive are the calls of the source. Calls come from the whole dose curve; as a rule, active = well fitted cell-killing curve with a large enough effect in the repeat runs; inconclusive = weak or mixed curves, or effect the other way; inactive = flat fitted curve, though single readings scatter.

Experiment: cAMP Responsive Elements (CRE) small molecule antagonists, cell-based qHTS assay: qHTS cell viability counter screen (AID 2060913); note: nearly all actives have a fitted effect of over 40% in size
Conditions: CRE-bla HEK293T viability, CellTiter-Glo luminescence, 5 h; series mostly up to 92.4 µM; viability change, negative = cytotoxic: at the top concentration
In short: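 Cytotoxicity read in the same wells as the CRE-bla HEK293T antagonist assay: after 3 h compound with 0.25 uM NKH477 final and 2 h beta-lactamase substrate, CellTiter-Glo luminescence measured.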

SMILES	viability change, negative = cytotoxic	Potency
Fc1ccc(C2(Cn3cncn3)OC2c2ccccc2Cl)cc1 (stereo not given)	-8.02%	
N#CC(Br)(Br)C(N)=O	-15.1%	
O=P1(NCCCl)OCCCN1CCCl (stereo not given)		inactive
CC(C)OC(=O)Nc1cccc(Cl)c1		inactive
C[N+](C)(C)CC1CO1 (stereo not given)	-0.498%	
CCOC(=O)CC(SP(=O)(OC)OC)C(=O)OCC (stereo not given)		inactive
Cc1ccc2cc3c(ccc4ccccc43)c3c2c1CC3	-9.26% [at 42.5 µM]	
Brc1ccc(Oc2ccccc2)cc1		inactive
COC(=O)c1ccccc1N		inactive
ClC(Cl)=C(c1ccc(Cl)cc1)c1ccc(Cl)cc1		inactive
Oc1ccc(C(c2ccc(O)cc2)(C(F)(F)F)C(F)(F)F)cc1	-2.87%	
CCOP(=O)(CN(CCO)CCO)OCC	5.94%	
O=NN1CCCC1		inactive
CCCCOP(=O)(CCCC)OCCCC	-4.04%	
O=S1(=O)OCCO1	-0.199%	
O=P1(N(CCCl)CCCl)NCCCO1 (stereo not given)		inactive
O=C(O)C1C(C(=O)O)C2(Cl)C(Cl)=C(Cl)C1(Cl)C2(Cl)Cl (stereo not given)		inactive
CCCC[n+]1ccccc1C		inactive
CC(C)(C)OOC(=O)c1ccccc1		inactive
CC(COc1ccc(Oc2ccccc2)cc1)Oc1ccccn1 (stereo not given)	-2.94%	

SMILES	viability change, negative = cytotoxic	Potency
CC1=C(C(=O)Nc2ccccc2)S(=O)(=O)CCO1	14.3%	
CC1(C)C(C=C(Cl)Cl)C1C(=O)OC(C#N)c1cccc(Oc2ccccc2)c1 (stereo not given)		inactive
CCOCn1c(-c2ccc(Cl)cc2)c(C#N)c(Br)c1C(F)(F)F	-26.9%	
Cc1cccc(C)c1NC(=O)CN1CCCC1=O		inactive
COc1nc(NC(C)C)nc(NC(C)C)n1		inactive
CCOP(=S)(OCC)SCS(=O)(=O)C(C)(C)C	-14.6%	
COc1ccc2c3c1O[C@H]1[C@H](O)CC[C@H]4[C@@H](C2)N(C)CC[C@@]341	-1.14%	
COC(=O)Nc1nc2ccccc2[nH]1		inactive
Brc1ccc(Br)cc1		inactive
Cl[C@H]1OCCO[C@@H]1Cl		inactive
O=[N+]([O-])c1cccc2cccc([N+](=O)[O-])c12	-1.08%	
Nn1cnnc1		inactive
ClCCCCBr	6.21%	
S=C1NCCN1		inactive
COc1ccc(N)cc1		inactive
CC(CCc1ccccc1)NC(C)C(O)c1ccc(O)cc1 (stereo not given)	7.98% [at 42.5 µM]	
CCCC[N+]1(C)[C@@H]2CC(OC(=O)[C@H](CO)c3ccccc3)C[C@H]1[C@@H]1O[C@@H]12 (stereo not given in full)	1.99% [at 42.5 µM]	
CC(=O)NC1CCSC1=O (stereo not given)	-2.47% [at 42.5 µM]	
CC[C@H]1C[C@@H]2C[C@H]3c4[nH]c5ccc(OC)cc5c4CCN(C2)[C@@H]13	-2.75%	
C[C@@H](Oc1ccc(Cl)cc1Cl)C(=O)O	-1.09%	
